# From PubChem BioAssay AID1460 (National Center for Advancing Translational Sciences (NCATS), 2008)
# Among all 270,000 compounds or so, about 5,800 (2.1%) were called active. Where a call stands in place of a potency, no number is given. Roughly 16% stayed inconclusive and do not appear here. This is one part of a sample in which actives are shown more often than they occur. Calls come from the whole dose curve; as a rule, active = well fitted inhibition curve with a large enough effect; inconclusive = small, poorly fitted or top-dose-only effect; inactive = flat fitted curve, though single readings scatter.
# Biological target: Microtubule-associated protein tau (Homo sapiens) (UniProt P10636)
# Assay: qHTS for Inhibitors of Tau Fibril Formation, Thioflavin T Binding; note: nearly all actives have a fitted effect of over 55% in size
# Settings: recombinant tau K18 P301L, heparin-induced fibrillization, ThT fluorescence; series mostly up to 57.4 µM
# Outline: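 Using a mix of unlabeled (15 uM) and Alexa 594-labeled (0.24 uM) tau K18 P301L, heparin-triggered fibrillization over 6 hr at 37 C was scored by ThT fluorescence.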
# Potency is the fitted concentration of half-maximal effect.
# Chain of Microtubule-associated protein tau (Homo sapiens) (P10636 561-689 P618L limits assumed): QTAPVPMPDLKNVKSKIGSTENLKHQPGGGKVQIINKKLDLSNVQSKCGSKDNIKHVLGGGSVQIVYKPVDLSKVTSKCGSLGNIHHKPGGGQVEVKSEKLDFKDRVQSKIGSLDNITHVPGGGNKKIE
row,SMILES,Potency
1,Cc1ccc2cccc(NC(=O)c3ccc(OC(C)C)cc3)c2n1,inactive
2,CCN(CC)C(=O)CSc1nc2cc3c(cc2c(=O)n1CCCC(=O)NCc1ccc2c(c1)OCO2)OCO3,inactive
3,Cc1oc2c(c1C(=O)Nc1ccc(F)c(F)c1)C1=NCCN1C=N2,inactive
4,O=C(COc1ccccc1)OCc1cc(=O)n2nc(-c3cccs3)sc2n1,inactive
5,Fc1ccc(CSc2nc(NCc3ccccc3)c3ccccc3n2)cc1,inactive
6,CSc1ccccc1NC(=O)CN(C)CC(=O)Nc1ccc(Cl)cc1[N+](=O)[O-],inactive
7,CCOc1ccc(CNC(=O)c2cc(-c3ccc(Cl)s3)nc3ccccc23)cc1,inactive
8,O=C(CNC(=O)C(c1ccccc1)c1ccccc1)N/N=C\c1ccc2c(c1)OCO2,inactive
9,O=C(CSc1nc(=O)[nH]c2c1CCCC2)Nc1cc(C(F)(F)F)ccc1Cl,inactive
10,CCN(CC)C(=O)CSC(Nc1cccc(F)c1)=C(C#N)C#N,28.2 µM (active)
11,Cc1ccc(/C=C/C(=O)Nc2ccc([N+](=O)[O-])c(NC(=O)/C=C/c3ccc(C)o3)c2)o1,12.6 µM (active)
12,NS(=O)(=O)c1ccc(NC(=S)NC(=O)c2cccc(Br)c2)cc1,inactive
13,COc1ccc(S(=O)(=O)NCc2cccn2Cc2cccc(C)c2)cc1,inactive
14,COc1ccccc1CNC(=O)c1ccc(-n2c(C)cc3c2CCCC3)cc1,inactive
15,COc1cc(OC)nc(NC(=O)CCl)n1,inactive
16,CCOC(=O)Nc1ccccc1N1C(=O)c2ccccc2C1=O,inactive
17,Cn1cc(/C=C/c2nc3ccccc3c(=O)n2-c2cccc([N+](=O)[O-])c2)c2ccccc21,inactive
18,CCOc1ccc2cc(C#N)c(SCC(=O)OC)nc2c1,3.16 µM (active)
19,O=C(Nc1ccccc1Br)c1cc(CN2CCCC2)on1,inactive
20,C=CCNc1scc(-c2ccccc2)[n+]1CC=C,inactive
21,CCCCN1C(=O)/C(=C(/C#N)C(N)=O)c2ccccc21,20 µM (active)
22,Cc1onc(-c2ccc(F)cc2F)c1C(=O)Nc1cccc(C(F)(F)F)c1,inactive
23,COC(=O)c1ccc(NC(=O)c2cc(S(=O)(=O)N3CCC(C)CC3)cn2C)cc1,inactive
24,CC(C)c1ccc(Nc2nnc(SCC(=O)c3nnc(-c4ccccc4)o3)s2)cc1,17.8 µM (active)
25,CC(C)Oc1ccc(NC(=O)c2cc3ccccc3o2)cc1,inactive
26,c1cnc(Nc2nc(-c3ccc4ccccc4c3)cs2)nc1,inactive
